Our source for the Potency and outcome values is PubChem BioAssay (Tox21).

Test [1] is described as follows: qHTS assay to identify small molecule agonists of the sonic hedgehog signaling (Shh) pathway (AID 1259368; calls by dose curve;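 also: NIH/3T3-derived 3T3Gli1-Luc cells carrying a stable Gli1-driven firefly luciferase reporter; series mostly up to about 92 µM; nearly all actives have a fitted effect of over 15% in size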). An outline of the steps:
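Cells of a mouse NIH/3T3 clone stably expressing luciferase under the Gli1 transcriptional response element are exposed to test chemicals for 24 hr at 37 C. Pathway activation is detected as a rise in luminescence.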

A short description of test [2]: qHTS assay to identify small molecule antagonists of the sonic hedgehog signaling (Shh) pathway (AID 1259369; calls by dose curve; also: nearly all actives have a fitted effect of over 45% in size; also: potency is read from the fitted curve at half-maximal effect). An outline of the steps: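 Cells are plated and held 4hr at 37 C, compounds (DMSO) are pinned in, conditioned medium is added to stimulate the pathway, and after 24hr luciferase reagent is added for 30min before luminescence is read.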
(In general: qHTS replaces the single test concentration by a dilution series.)

Test [3] deals with Estrogen receptor beta (Homo sapiens) (UniProt Q92731). The test can be described thus: qHTS assay to identify small molecule agonists of the estrogen receptor beta (ER-beta) signaling pathway (AID 1259377; active = well fitted activation curve with a large enough effect in the signal ratio in the repeat runs, not every such curve was filed as active; the % refers to the signal ratio). In a few lines: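 Beta-lactamase reporter readout: fluorescence of LiveBLAzer B/G FRET substrate after 2 h at room temperature, following 16 h compound treatment of ER-beta-UAS-bla HEK293T cells at 37C in 2% charcoal-stripped FBS medium.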

Test [4] has the same target. The test can be described thus: qHTS assay to identify small molecule antagonists of the estrogen receptor beta (ER-beta) signaling pathway (AID 1259378; active = well fitted inhibition curve with a large enough effect in the signal ratio in the repeat runs, not every such curve was filed as active; the % refers to the signal ratio). In a few lines: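 ER-beta-UAS-bla HEK293T cells in 2% charcoal-stripped FBS medium treated with compound plus 1nM final 17-beta-estradiol for 16 hr at 37C. Beta-lactamase reporter read by FRET substrate fluorescence after 2 hours at room temperature.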

Test [5] can be described thus: qHTS assay to identify small molecule agonists of the androgen receptor (AR) signaling pathway in the presence of an antagonist - cell viability counter screen (AID 1259379).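 Also: MDA-kb2 human breast cancer cells carrying an MMTV luciferase reporter; series mostly up to about 92 µM; nearly all actives have a fitted effect of over 25% in size.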 An outline of the steps: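 Cytotoxicity is assessed by CellTiter-Fluor in MDA-kb2 cells carrying an MMTV-driven luciferase reporter. Cells receive 3.0uM nilutamide plus compounds at 15 concentrations and incubate 16 hr at 37C without CO2 before fluorescence reading.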

The nature of test [6]: qHTS assay to identify small molecule agonists of the estrogen receptor beta (ER-beta) signaling pathway - cell viability counter screen (AID 1259380). Also: nearly all actives have a fitted effect of over 30% in size. In a few lines: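 Cytotoxicity is measured in parallel with the reporter screen: after 16 hr compound exposure at 37C and a 2 hr LiveBLAzer step, CellTiter-Glo is added to the same ER-beta-UAS-bla HEK293T wells and luminescence read after 30 min.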

The nature of test [7]: qHTS assay to identify small molecule antagonists of the estrogen receptor beta (ER-beta) signaling pathway - cell viability counter screen (AID 1259382). Also: series mostly up to about 92 µM; nearly all actives have a fitted effect of over 55% in size. In a few lines:
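Cytotoxicity counter screen multiplexed with the beta-lactamase antagonist assay: GripTite HEK293T ER-beta-bla cells were treated 16 hr with test chemicals in the presence of 1nM 17-beta-estradiol, and viability was measured by CellTiter-Glo.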

Test [8] deals with Estrogen receptor (Homo sapiens) (UniProt P03372). The test can be described thus: qHTS assay to identify small molecule agonists of the estrogen receptor alpha (ER-alpha) signaling pathway in the presence of an antagonist (AID 1259383; calls by dose curve; also: top concentration of the series differs between compounds; nearly all actives have a fitted effect of over 15% in size). An outline of the steps: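 Agonist-mode confirmation in the presence of the ER antagonist ICI-182,780 at 10.0nM final. Breast-derived VM7Luc4E2 reporter cells were exposed to compounds for 22hr, and ERE-driven luciferase was quantified by luminescence.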

The nature of test [9]: qHTS assay to identify small molecule agonists or antagonists of the thyroid stimulating hormone receptor (TSHR) signaling pathway - wild type cell line counter screen (AID 1259384; calls by dose curve). An outline of the steps:
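Wild-type Hek293 cells, 800/well, 18 h at 37C, then compound with Ro20-1724 for 30 min RT. cAMP by HTRF (cAMP-d2/anti-cAMP cryptate), 1 h RT, fluorescence read. 15 concentrations, triplicates.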

Test [10] has as its target Thyrotropin receptor (Homo sapiens) (UniProt P16473). The test can be described thus: qHTS assay to identify small molecule antagonists of the thyroid stimulating hormone receptor (TSHR) signaling pathway (AID 1259385; calls by dose curve; also: nearly all actives have a fitted effect of over 20% in size). An outline of the steps:
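TSHR-HEK293 cells (800/well) plated 18 h, then compounds with Ro20-1724 and TSH at 1.5 ng/mL final, 30 min at room temperature. cAMP quantified by HTRF (cAMP-d2/anti-cAMP-cryptate, 1 h); 15 concentrations in triplicate.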

Test [11] in a line: qHTS assay to identify small molecule agonists of the estrogen receptor alpha (ER-alpha) signaling pathway in the presence of an antagonist - cell viability counter screen (AID 1259386).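 Also: series mostly up to about 92 µM; cells exposed to compounds for 22 h at 37 °C before the viability read; nearly all actives have a fitted effect of over 30% in size.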 In a few lines:
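Cytotoxicity was measured in parallel with the ERE-luciferase agonist screen, in the same wells. The cells were VM7Luc4E2, which endogenously express ER-alpha, and treatment was with compounds plus 10.0nM ICI-182,780 for 22hr.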

For test [12], the target named is Progesterone receptor (Homo sapiens) (UniProt P06401). The test can be described thus: qHTS assay to identify small molecule agonists of the progesterone receptor (PR) signaling pathway (AID 1346784; calls by dose curve; also: nearly all actives have a fitted effect of over 30% in size). In a few lines: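 HEK 293T PR-UAS-bla reporter cells, 2% charcoal-stripped FBS; 6 hr settle at 37C/5% CO2, compound (DMSO) 16 hr, LiveBLAzer B/G FRET substrate 2 hr RT, fluorescence intensity read.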

For test [13] the target is unchanged. The test can be described thus: qHTS assay to identify small molecule antagonists of the progesterone receptor (PR) signaling pathway (AID 1346795; active = well fitted inhibition curve with a large enough effect in the signal ratio in the repeat runs, not every such curve was filed as active; the % refers to the signal ratio; also: potency is read from the fitted curve at half-maximal effect). An outline of the steps: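 Beta-lactamase reporter, HEK293T PR-UAS-bla line; 2% charcoal-stripped FBS; 6 hr pre-incubation, 37C/5% CO2. Compound + R5020 1 nM final, 16 hr. LiveBLAzer B/G FRET substrate, 2 hr RT; fluorescence intensity read.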

Test [14] is described as follows: qHTS assay to identify small molecule agonists of the progesterone receptor (PR) signaling pathway - cell viability counter screen (AID 1346799; calls by dose curve; also: nearly all actives have a fitted effect of over 45% in size). In a few lines: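 HEK293T PR-UAS-bla, 3,000 cells/well, 2% charcoal-stripped FBS; 6 h settle, compound 16 h at 37C/5% CO2; LiveBLAzer 2 h RT, then CellTiter-Glo 30 min RT, luminescence read.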
Test [15] can be described thus: qHTS assay to identify small molecule agonists of the TGF-beta/Smad signaling pathway - cell viability counter screen (AID 1346829). Also: top concentration of the series differs between compounds; nearly all actives have a fitted effect of over 45% in size. An outline of the steps:
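Compound-treated SBE-bla HEK 293T cells (5 hr, 37 C) were assessed for viability with CellTiter-Glo in parallel with the reporter read.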

Test [16] in a line: qHTS assay to identify small molecule agonists of the TGF-beta/Smad signaling pathway (AID 1346859; active = well fitted activation curve with a large enough effect in the signal ratio in the repeat runs, not every such curve was filed as active; the % refers to the signal ratio; also: series mostly up to about 77 µM). In a few lines:
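Read-out: fluorescence at 460 and 530 nm (405 nm excitation) after a 2 hr room-temperature incubation with beta-lactamase FRET substrate. SBE-bla HEK 293T cells had been treated with test compounds for 5 hr at 37 C.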

Test [17] deals with Thyrotropin-releasing hormone receptor (Homo sapiens) (UniProt P34981). The test can be described thus: qHTS assay to identify small molecule antagonists of the thyrotropin-releasing hormone receptor (TRHR) signaling pathway (AID 1346877; active = well fitted inhibition curve with a large enough effect in the repeat runs, not every such curve was filed as active; also: series mostly up to about 51 µM). In a few lines:
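Antagonism is measured as suppression of the calcium response to 1 nM TRH in TRHR-HEK293 cells that have been dye-loaded for 2 h at 37 °C after overnight plating. Each compound is tested at 15 concentrations in triplicate.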

The nature of test [18]: qHTS assay to identify small molecule antagonists of the progesterone receptor (PR) signaling pathway - cell viability counter screen (AID 1346798). Also: series mostly up to about 92 µM; nearly all actives have a fitted effect of over 50% in size. An outline of the steps:
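Luminescence readout (CellTiter-Glo, 30 min, RT) of viability in PR-UAS-bla HEK293T cells exposed to compound and R5020 agonist for 16 hr at 37C, 5% CO2; run in the same wells as the beta-lactamase reporter read.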

Test [19] addresses Androgen receptor (Homo sapiens) (UniProt P10275). The test can be described thus: qHTS assay to identify small molecule agonists of the androgen receptor (AR) signaling pathway in the presence of an antagonist (AID 1259381; calls by dose curve; also: nearly all actives have a fitted effect of over 15% in size). In a few lines:
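Agonist-mode confirmation screen: human MDA-kb2 cells stably expressing luciferase under an MMTV promoter bearing AR and GR response elements, co-treated with 3.0uM nilutamide (final). Luminescence measured after 16hr compound incubation.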

A short description of test [20]: qHTS assay to identify small molecule antagonists of the TGF-beta/Smad signaling pathway - cell viability counter screen (AID 1346824). Also: nearly all actives have a fitted effect of over 50% in size. In a few lines:
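SBE-bla HEK 293T cells, incubated overnight, then compound plus 0.25 ng/mL TGF-beta1 (stock added) for 5 hr at 37 C. Viability was read in the same wells by CellTiter-Glo luminescence after 30 min at room temperature.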

Structures are written as SMILES. A number with no mark means an inactive call. Results filed as inconclusive are left out. The source made the active and inactive calls. Unless noted, calls follow the shape of the dose curve; as a rule, active = well fitted curve in the direction sought with a large enough effect in the repeat runs; inconclusive = weak or mixed curves; inactive = no such curve, though single readings can be large; an effect the other way counts as inactive or inconclusive.

Chain of Progesterone receptor (Homo sapiens) (P06401 whole entry, looked up): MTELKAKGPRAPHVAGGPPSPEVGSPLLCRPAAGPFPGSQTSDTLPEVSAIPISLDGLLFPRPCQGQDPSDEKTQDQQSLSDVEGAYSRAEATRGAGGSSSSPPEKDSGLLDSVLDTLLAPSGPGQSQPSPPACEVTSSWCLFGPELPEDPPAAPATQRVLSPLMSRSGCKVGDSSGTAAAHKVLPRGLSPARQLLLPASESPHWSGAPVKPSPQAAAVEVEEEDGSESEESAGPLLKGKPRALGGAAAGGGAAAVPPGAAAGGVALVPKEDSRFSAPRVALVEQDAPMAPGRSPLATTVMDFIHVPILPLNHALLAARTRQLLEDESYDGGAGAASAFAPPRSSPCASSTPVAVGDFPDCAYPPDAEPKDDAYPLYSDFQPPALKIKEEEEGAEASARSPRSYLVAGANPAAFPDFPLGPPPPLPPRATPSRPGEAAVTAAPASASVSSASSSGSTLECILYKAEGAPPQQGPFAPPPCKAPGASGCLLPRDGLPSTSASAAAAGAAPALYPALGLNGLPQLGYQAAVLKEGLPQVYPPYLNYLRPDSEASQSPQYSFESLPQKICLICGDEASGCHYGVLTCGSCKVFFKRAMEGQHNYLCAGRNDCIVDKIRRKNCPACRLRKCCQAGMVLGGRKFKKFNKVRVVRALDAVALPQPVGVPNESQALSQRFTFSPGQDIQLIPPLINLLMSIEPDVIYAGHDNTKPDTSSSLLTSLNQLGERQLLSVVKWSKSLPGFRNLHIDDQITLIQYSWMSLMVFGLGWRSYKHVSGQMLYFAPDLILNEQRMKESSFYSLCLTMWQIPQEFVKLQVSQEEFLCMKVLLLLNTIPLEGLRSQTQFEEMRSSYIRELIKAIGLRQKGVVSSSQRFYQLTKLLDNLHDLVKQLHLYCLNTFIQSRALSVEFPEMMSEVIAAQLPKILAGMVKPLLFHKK
Chain of Estrogen receptor beta (Homo sapiens) (Q92731 whole entry, looked up): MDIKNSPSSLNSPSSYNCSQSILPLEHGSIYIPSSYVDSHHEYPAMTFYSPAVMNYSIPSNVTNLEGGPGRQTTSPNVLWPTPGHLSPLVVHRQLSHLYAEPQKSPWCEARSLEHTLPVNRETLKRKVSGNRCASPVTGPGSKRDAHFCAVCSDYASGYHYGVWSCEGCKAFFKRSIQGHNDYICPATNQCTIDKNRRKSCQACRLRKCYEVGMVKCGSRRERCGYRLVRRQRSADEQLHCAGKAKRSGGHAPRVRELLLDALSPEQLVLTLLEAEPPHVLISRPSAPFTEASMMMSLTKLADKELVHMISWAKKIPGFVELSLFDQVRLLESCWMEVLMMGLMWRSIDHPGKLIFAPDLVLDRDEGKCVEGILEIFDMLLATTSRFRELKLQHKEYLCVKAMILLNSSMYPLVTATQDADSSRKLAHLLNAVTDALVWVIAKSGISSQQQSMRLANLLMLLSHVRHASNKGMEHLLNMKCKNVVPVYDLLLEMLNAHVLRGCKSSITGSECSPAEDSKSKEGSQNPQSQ
Chain of Androgen receptor (Homo sapiens) (P10275 whole entry, looked up): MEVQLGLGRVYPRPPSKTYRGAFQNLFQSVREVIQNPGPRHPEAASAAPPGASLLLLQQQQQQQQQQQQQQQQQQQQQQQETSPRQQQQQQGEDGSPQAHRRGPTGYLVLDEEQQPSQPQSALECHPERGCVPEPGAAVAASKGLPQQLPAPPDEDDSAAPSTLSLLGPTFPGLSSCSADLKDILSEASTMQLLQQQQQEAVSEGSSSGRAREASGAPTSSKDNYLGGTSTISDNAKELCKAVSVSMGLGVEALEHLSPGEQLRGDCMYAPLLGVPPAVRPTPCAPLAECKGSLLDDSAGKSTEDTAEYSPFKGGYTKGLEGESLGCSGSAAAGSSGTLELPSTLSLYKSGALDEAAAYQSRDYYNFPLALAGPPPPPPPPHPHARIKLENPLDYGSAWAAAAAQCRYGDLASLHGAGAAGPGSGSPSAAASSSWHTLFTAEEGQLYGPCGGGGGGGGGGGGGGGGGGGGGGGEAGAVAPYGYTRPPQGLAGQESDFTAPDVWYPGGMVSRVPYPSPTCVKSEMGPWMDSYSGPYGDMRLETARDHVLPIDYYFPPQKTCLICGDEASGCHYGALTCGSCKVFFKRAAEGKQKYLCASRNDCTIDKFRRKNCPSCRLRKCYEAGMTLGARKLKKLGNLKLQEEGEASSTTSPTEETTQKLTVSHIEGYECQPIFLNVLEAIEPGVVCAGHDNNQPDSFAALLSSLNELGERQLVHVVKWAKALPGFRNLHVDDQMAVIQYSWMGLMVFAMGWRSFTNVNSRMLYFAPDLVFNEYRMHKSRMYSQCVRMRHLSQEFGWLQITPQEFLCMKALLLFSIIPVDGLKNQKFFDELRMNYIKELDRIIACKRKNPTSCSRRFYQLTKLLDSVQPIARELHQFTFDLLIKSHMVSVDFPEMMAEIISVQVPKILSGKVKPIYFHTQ
Chain of Thyrotropin-releasing hormone receptor (Homo sapiens) (P34981 whole entry, looked up): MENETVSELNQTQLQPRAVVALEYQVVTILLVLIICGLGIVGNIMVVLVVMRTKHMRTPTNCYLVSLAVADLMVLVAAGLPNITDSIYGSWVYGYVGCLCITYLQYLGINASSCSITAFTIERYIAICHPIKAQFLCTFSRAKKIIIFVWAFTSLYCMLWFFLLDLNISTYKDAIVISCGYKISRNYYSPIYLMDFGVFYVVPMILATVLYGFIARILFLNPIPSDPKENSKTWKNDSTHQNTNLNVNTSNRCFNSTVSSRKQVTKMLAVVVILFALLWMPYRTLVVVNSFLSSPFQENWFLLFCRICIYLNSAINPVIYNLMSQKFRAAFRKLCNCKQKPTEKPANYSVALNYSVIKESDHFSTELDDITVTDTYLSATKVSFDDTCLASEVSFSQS
Chain of Estrogen receptor (Homo sapiens) (P03372 whole entry, looked up): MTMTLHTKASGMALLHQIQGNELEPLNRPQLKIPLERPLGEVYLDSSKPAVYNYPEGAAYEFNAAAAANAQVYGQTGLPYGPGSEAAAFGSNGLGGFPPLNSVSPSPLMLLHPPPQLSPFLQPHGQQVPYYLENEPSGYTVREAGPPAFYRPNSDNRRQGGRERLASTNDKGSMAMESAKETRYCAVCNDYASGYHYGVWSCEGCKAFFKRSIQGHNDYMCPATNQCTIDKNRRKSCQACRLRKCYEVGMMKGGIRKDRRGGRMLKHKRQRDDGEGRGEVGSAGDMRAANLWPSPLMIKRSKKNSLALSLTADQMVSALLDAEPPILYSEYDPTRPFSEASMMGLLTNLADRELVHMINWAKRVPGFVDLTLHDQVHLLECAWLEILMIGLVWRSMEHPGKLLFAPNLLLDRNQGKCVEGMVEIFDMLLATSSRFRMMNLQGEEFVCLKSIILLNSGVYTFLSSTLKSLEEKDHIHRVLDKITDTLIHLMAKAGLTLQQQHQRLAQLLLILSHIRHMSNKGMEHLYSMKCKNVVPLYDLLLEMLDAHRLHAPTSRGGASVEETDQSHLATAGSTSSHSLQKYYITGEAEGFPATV
Chain of Thyrotropin receptor (Homo sapiens) (P16473 whole entry, looked up): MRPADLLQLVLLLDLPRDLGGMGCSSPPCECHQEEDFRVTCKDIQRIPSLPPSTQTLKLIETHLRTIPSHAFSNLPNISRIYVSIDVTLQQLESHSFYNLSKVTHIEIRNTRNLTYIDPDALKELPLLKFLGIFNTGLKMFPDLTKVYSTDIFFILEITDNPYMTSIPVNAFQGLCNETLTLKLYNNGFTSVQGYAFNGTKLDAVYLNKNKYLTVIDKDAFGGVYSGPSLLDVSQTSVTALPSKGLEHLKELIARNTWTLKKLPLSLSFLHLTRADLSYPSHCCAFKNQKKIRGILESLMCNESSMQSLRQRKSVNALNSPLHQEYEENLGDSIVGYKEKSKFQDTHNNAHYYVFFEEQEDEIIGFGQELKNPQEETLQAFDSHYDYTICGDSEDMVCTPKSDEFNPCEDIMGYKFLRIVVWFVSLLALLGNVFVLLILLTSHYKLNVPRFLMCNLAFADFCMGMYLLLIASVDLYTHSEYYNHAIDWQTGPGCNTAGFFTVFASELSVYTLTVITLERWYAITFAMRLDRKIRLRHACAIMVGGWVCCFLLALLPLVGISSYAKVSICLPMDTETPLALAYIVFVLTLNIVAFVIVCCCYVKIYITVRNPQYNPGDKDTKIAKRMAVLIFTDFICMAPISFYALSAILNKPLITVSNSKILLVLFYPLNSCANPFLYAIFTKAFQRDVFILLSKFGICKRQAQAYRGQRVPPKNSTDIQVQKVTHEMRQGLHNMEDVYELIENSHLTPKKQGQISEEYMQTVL

Regarding `Cc1ccnc2ccccc12`, the Potency entry in test [1], in [3], in test [4], in test [5], in test [6] and in test [7] was “inactive” each time. Besides, the Potency entry in test [8], in test [10], in [11], in test [12], in test [13] and in test [14] was “inactive” each time. The Potency in test [2] was 48.4 µM (active). Also, the call in test [9], in test [15], in [16] and in [17] was inactive.
Turning to `C/C=C(\C)C(=O)OCCC(C)CCC=C(C)C` (centres undefined), the Potency entry in test [1], in [2], in test [3], in test [4], in [5] and in [7] was “inactive” throughout. The Potency entry in [11], in test [12], in [13], in test [18] and in test [14] was “inactive” each time. For the same compound, the compound was classed as inactive in test [15] and in test [16].
In the case of `O=C(CCCCCCCCC#CI)Oc1ccccc1`, the Potency entry in test [1], in test [2], in test [3], in [4], in test [5] and in test [6] was “inactive” each time. Besides, the Potency entry in test [19], in test [7], in test [10], in test [11], in [12] and in [13] was “inactive” each time. For the same compound, the Potency entry in [18] and in [14] was “inactive” throughout. Further, the compound was classed as inactive in test [9], in test [20], in [15] and in [17].
For the compound `COc1ccc(CCC(=O)c2c(O)cc(O[C@@H]3O[C@H](CO)[C@@H](O)[C@H](O)[C@H]3O[C@@H]3O[C@@H](C)[C@H](O)[C@@H](O)[C@H]3O)cc2O)cc1O`, the Potency entry in [1], in test [2], in test [3], in [4], in test [5] and in test [6] was “inactive” each time. Further, the Potency entry in test [19], in test [7], in test [8], in test [10], in [11] and in test [12] was “inactive” each time. In addition, the Potency entry in test [13], in test [18] and in test [14] was “inactive” each time. In addition, the outcome in test [9], in [20], in test [15], in test [16] and in [17] was inactive.
Turning to `NC(=O)N(O)[C@@H]1COc2cc(OCc3ccccc3)ccc21`, the Potency result in test [1], in test [2], in test [5], in test [6], in [7] and in [8] was “inactive” in each case. Moreover, the Potency entry in test [10] and in test [11] was “inactive” throughout. Besides, the call in test [9], in test [20], in test [15] and in test [16] was inactive. The Potency in test [13] was 13.7 µM (active).
For `CC1=NN(c2ccc(C(=O)O)cc2)C(=O)C1`, the Potency entry in [1], in test [2], in [5], in test [6], in test [19] and in [7] was “inactive” each time. For the same compound, the Potency entry in test [11], in test [12], in test [13], in test [18] and in [14] was “inactive” each time. For the same compound, the call in test [20], in test [15], in [16] and in test [17] was inactive.
As for `C=C(C)C(=O)OCCOC(=O)CC(C)=O`, the Potency result in test [1], in [2], in [5], in test [6], in test [7] and in test [10] was “inactive” throughout. Besides, the Potency entry in test [11], in test [12], in test [18] and in test [14] was “inactive” each time. Also, the outcome in [9], in test [15] and in [16] was inactive.
On to `Nc1ccc(S(=O)(=O)O)cc1`, for which the Potency result in test [1], in [2], in test [5], in [6], in test [7] and in test [8] was “inactive” in each case. For the same compound, the Potency entry in test [11], in test [12], in test [13], in [18] and in [14] was “inactive” each time. The call in test [20], in [15], in [16] and in [17] was inactive.
